Compound activity as filed in PubChem.
RGS4-Gao reg – modulates binding of RGS4 to human Galphao. P09471. Multiplexed bead flow cytometry; actives lie on both sides. binding response (% of control), % at 10 µM. actives 0.33% (n = 220,000); in the data active means binding response below about 49% or above about 150%; inactive means in between;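 further: fluorescent Galphao activated with aluminum fluoride binding bead-coupled RGS4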
Avidin fluor – compound fluoresces at 488/530 nm on avidin beads; compound fluorescence 488/530 nm, flow cytometry; active compounds read high; fluorescence (KMESF) at 10 µM; actives 0.38% (n = 220,000); AID 1775; in the data active means fluorescence above about 47
RGS16-Gao HTS – modulates binding between human RGS16 and Galphao; O15492+P09471; bead-based flow cytometry RGS16-Galphao binding, fluorescence; actives lie on both sides; binding response (% of control), % at 10 µM; actives 0.38% (n = 220,000); AID 1441;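 further: Galphao activated by GDP with aluminum fluoride before binding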
Target sequence (O15492 whole entry, looked up): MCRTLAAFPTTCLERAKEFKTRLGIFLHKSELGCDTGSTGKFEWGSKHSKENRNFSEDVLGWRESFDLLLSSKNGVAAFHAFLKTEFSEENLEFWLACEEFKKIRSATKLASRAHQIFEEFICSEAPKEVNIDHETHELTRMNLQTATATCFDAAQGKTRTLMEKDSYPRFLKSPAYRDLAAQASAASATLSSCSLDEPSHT
Target sequence (P09471 whole entry, looked up): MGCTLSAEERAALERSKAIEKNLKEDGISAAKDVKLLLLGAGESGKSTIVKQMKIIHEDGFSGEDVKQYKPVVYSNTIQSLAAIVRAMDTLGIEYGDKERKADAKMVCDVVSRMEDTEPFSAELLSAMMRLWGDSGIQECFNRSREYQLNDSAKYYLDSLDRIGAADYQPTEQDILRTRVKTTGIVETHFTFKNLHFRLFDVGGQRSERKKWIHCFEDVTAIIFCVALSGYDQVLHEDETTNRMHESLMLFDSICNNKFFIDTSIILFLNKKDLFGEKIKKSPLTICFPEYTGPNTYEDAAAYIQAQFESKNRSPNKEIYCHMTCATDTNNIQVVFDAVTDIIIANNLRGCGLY
RGS8-Gao reg – modulates binding of RGS8 to human Galphao; AID 1423; actives 0.34% (n = 220,000); P09471; response (percent of control binding), % at 10 µM; multiplexed bead flow cytometry; actives lie on both sides; in the data active means response below about 60% or above about 140%; inactive means in between;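 further: Galphao activated as the GDP aluminium fluoride complex binding bead-coupled RGS8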
RGS7-Gao – human RGS7-Galphao interaction regulation; Multiplexed bead flow cytometry, RGS7-Galphao binding; actives lie on both sides; binding response (% of control), % at 10 µM; actives 0.35% (n = 220,000); AID 1439; in the data active means binding response below about 49% or above about 150%;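 further: fluorescent Galphao held in activated GDP-AlF4 state binding bead-coupled RGS7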
GSH bead fluor – compound fluoresces at 488/530 nm on GSH beads | fluorescence (KMESF) at 10 µM | actives 0.25% (n = 190,000) | GSH beads flow cytometry, compound fluorescence 488/530 nm; active compounds read high; in the data active means fluorescence above about 89;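 further: glutathione beads carrying GST-tagged Bcl family fusion proteins plus one bare bead set; values are compound well signal with DMSO vehicle wells as background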
RGS4-Gao HTS – RGS4-Galphao interaction regulator (human). multiplexed bead flow cytometry, RGS–Galpha-o binding. shares compounds with RGS16-Gao HTS. RGS4–Galpha-o binding response, % at 10 µM. actives 99% (n = 1,600);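 further: fluorescently labeled Galpha-o bound to GDP with aluminium fluoride binding biotinylated RGS beads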
Avidin counter – biotin-avidin bead binding disruption counter-screen | shares compounds with RGS16-Gao HTS | streptavidin beads, fluorescein-biotin binding, flow cytometry | inhibition, % at 10 µM | 1,700 tested, under 10 active | AID 1783;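 active means inhibition above 50%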;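 further: median green fluorescence of gated singlet beads compared with DMSO control wells; 0% = DMSO wells and 100% = complete loss of bead fluorescence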
RGS8-Gao confirm – RGS8-Galphao interaction regulation, single point confirmation. AID 1836. actives 3% (n = 1,700). binding response (% of control), % at 10 µM. shares compounds with RGS16-Gao HTS. bead-based flow cytometry RGS8-Galphao binding, fluorescence; actives lie on both sides; in the data active means binding response below about 72% or above about 130%; inactive means in between;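 further: Galphao activated as GDP AlF4 complex before binding bead RGS8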
RGS7-Gao single – confirmation of regulators of human RGS7-Galphao interaction. shares compounds with RGS16-Gao HTS. bead-based flow cytometry RGS7-Galphao binding; actives lie on both sides. response (percent of control binding), % at 10 µM. actives 7.8% (n = 1,700). AID 1837; in the data active means response below about 75% or above about 130%; inactive means in between;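 further: fluorescent Galphao activated with GDP and aluminum fluoride binding bead-coupled RGS7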
RGS16-Gao conf – RGS16-Galphao interaction regulation, single point confirmation. bead-based flow cytometry, RGS16-Galphao binding; actives lie on both sides. AID 1838. response (% of control binding), % at 10 µM. shares compounds with RGS16-Gao HTS. actives 4% (n = 1,700); in the data active means response below about 74% or above about 130%; inactive means in between;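 further: Galphao activated as the GDP aluminium fluoride complex binding bead-coupled RGS16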
RGS4-Gao single – confirmation of regulators of human RGS4-Galphao interaction | shares compounds with RGS16-Gao HTS | RGS4-Galphao binding, multiplexed bead flow cytometry; actives lie on both sides | binding response (% of control), % at 10 µM | actives 4% (n = 1,700) | AID 1840; in the data active means binding response below about 74% or above about 130%; inactive means in between
RGS19-Gao single – confirmation of regulators of human RGS19-Galphao interaction; response (percent of control binding), % at 10 µM; shares compounds with RGS16-Gao HTS; actives 5% (n = 1,700); bead-based flow cytometry RGS19-Galphao binding; actives lie on both sides; AID 1841; in the data active means response below about 50% or above about 160%; inactive means in between;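 further: 100% = no compound control and 0% = blank background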
The depositor's hits bear a star; [ ] = another dose, or the depositor's remark. Most compounds without a hit are left out; they make up all but 1.2% or so of the library. Unless noted, how the calls were made is not given here.

How did CCn1c(=O)c(C(=O)NCc2cccnc2)c(O)c2ccccc21 do in these assays?
RGS4-Gao reg: 121.9; GSH bead fluor: 40; Avidin counter: 0.5; RGS8-Gao confirm: 101.4; RGS7-Gao single: 97.1; RGS16-Gao conf: 100.7; RGS4-Gao single: 96.4; RGS19-Gao single: 100.4

How did O=S(=O)(c1ccccc1)c1ncc(C(F)(F)F)cc1Cl do in these assays?
RGS4-Gao reg: 15.1*; RGS16-Gao HTS: 10.3*; RGS8-Gao reg: 14.5*; RGS7-Gao: 11.5*; GSH bead fluor: 16; Avidin counter: -0.2; RGS8-Gao confirm: 105.7; RGS7-Gao single: 99.3; RGS16-Gao conf: 103.3; RGS4-Gao single: 98.3; RGS19-Gao single: 94.5

How did CSCC[C@H](NC(=O)Nc1ccc(OC(F)(F)F)cc1)C(=O)O do in these assays?
RGS4-Gao reg: 60.9; Avidin fluor: 5; RGS16-Gao HTS: 48.2; RGS8-Gao reg: 55.0*; RGS7-Gao: inconclusive; RGS4-Gao HTS: 60.9*; Avidin counter: -0.5; RGS8-Gao confirm: 102.0; RGS7-Gao single: 99.5; RGS16-Gao conf: 97.7; RGS4-Gao single: 101.7; RGS19-Gao single: 96.7

How did O=C(C[n+]1ccc(-c2nnc3n2CCC3)cc1)c1ccc(Cl)c(Cl)c1 do in these assays?
RGS4-Gao reg: 100.2; Avidin fluor: 6; RGS16-Gao HTS: 104.9; RGS8-Gao reg: 103.0; GSH bead fluor: 7; Avidin counter: 1.7; RGS8-Gao confirm: 96.1; RGS7-Gao single: 81.8; RGS16-Gao conf: 92.5; RGS4-Gao single: 89.3; RGS19-Gao single: 67.4

What do the screens show for `Cc1ccc(S(=O)(=O)N2CCN(c3ccccn3)CC2)cc1`?
RGS4-Gao reg: 98.1; Avidin fluor: 5; RGS16-Gao HTS: 97.2; RGS8-Gao reg: 96.3; RGS7-Gao: inconclusive

How did COc1ccccc1C(CC(=O)Nc1ccc(C)c(C)c1)c1ccc(OC(C)C)cc1 (stereo not given) do in these assays?
RGS4-Gao reg: 114.5; Avidin fluor: 6; RGS16-Gao HTS: 197.2*[activator]; RGS8-Gao reg: 127.9; RGS7-Gao: 117.6; GSH bead fluor: 17; RGS4-Gao HTS: 114.5*; Avidin counter: 2.4; RGS8-Gao confirm: 98.9; RGS7-Gao single: 90.4; RGS16-Gao conf: 96.5; RGS4-Gao single: 95.8; RGS19-Gao single: 60.6

What do the screens show for `S=c1[nH]nc(-c2ccc(Cl)cc2)n1/N=C/C=C/c1ccco1`?
RGS4-Gao reg: 99.1; Avidin fluor: 7; RGS16-Gao HTS: 97.0; RGS8-Gao reg: 96.1; RGS7-Gao: inconclusive

How did CCOc1ccc(C(C)=O)cc1CN1C(=O)NC2(CCCCCCC2)C1=O do in these assays?
RGS4-Gao reg: 102.7; Avidin fluor: 13; RGS16-Gao HTS: 102.9; RGS8-Gao reg: 101.9; RGS7-Gao: inconclusive; GSH bead fluor: 15
